Laboratory results reported in the antibiotic and cytotoxicity screens of Wong et al. (2023).
Out of some 39,000 compounds screened, about 1,500 (3.8%) were called active. The entries come from a sample that favours actives as a whole.

Each compound was assayed on HSkMC (human skeletal muscle cells) (assay: cytotoxicity call (relative viability < 0.9)). Settings: 10 µM.
In the case of `COC(=O)c1c2oc(c1C(=O)OC)C(=O)N[C@H](Cc1ccccc1)Cn1cc(nn1)CNC(=O)[C@H](Cc1ccccc1)NC(=O)N[C@@H](CO)CC2`, the cytotoxicity call is reported as “inactive”. In the case of `C[C@H]1CCCCO[C@H](CN(C)C(=O)Cc2ccccc2)[C@@H](C)CN([C@@H](C)CO)C(=O)c2cc(NS(=O)(=O)c3ccc(Cl)cc3)ccc2O1`, the cytotoxicity call is reported as “active”. `C[C@@H]1CCCCO[C@H](CN(C)C(=O)Nc2ccccc2)[C@H](C)CN([C@@H](C)CO)C(=O)c2cc(NS(=O)(=O)c3ccccc3)ccc2O1` was tested, and the cytotoxicity call was “inactive”. For `C[C@@H]1CN([C@H](C)CO)C(=O)c2cc(NC(=O)Nc3ccc(C(F)(F)F)cc3)ccc2O[C@@H]1CN(C)Cc1ccc(C(F)(F)F)cc1`, the cytotoxicity call was “active”. `C[C@H](CO)N1C[C@H](C)[C@@H](CN(C)CC2CCCCC2)OCCCC[C@H](C)Oc2ccc(NC(=O)Nc3ccc4c(c3)OCO4)cc2C1=O` was tested, and the cytotoxicity call was “inactive”. `CC(C)(C)OC(=O)N[C@H]1CCCCC/C=C\[C@@H]2C[C@@]2(C(=O)NS(=O)(=O)C2CC2)NC(=O)[C@@H]2C[C@@H](OC(=O)N3Cc4cccc(F)c4C3)CN2C1=O` was tested, and the cytotoxicity call was “inactive”. With `C[C@H](CO)N1C[C@H](C)[C@@H](CN(C)C(=O)Nc2ccc(C(F)(F)F)cc2)Oc2ccc(NC(=O)Cc3cn(C)c4ccccc34)cc2C1=O` the cytotoxicity call was “inactive”. `C[C@@H](O[C@H]1OCCN(Cc2n[nH]nc2CN(C)C)[C@H]1c1ccc(F)cc1)c1cc(C(F)(F)F)cc(C(F)(F)F)c1` was tested, and the cytotoxicity call was “inactive”. With `C[C@H]1CN([C@@H](C)CO)C(=O)Cc2cc(NS(=O)(=O)c3cccs3)ccc2O[C@H]1CN(C)Cc1ccc(Cl)c(Cl)c1` the cytotoxicity call was “active”. In the case of `Cc1noc(C)c1NC(=O)Nc1ccc2c(c1)C(=O)N([C@H](C)CO)C[C@H](C)[C@@H](CN(C)Cc1ccc(Oc3ccccc3)cc1)O2`, the cytotoxicity call is reported as “inactive”. With `C[C@H]1CN([C@@H](C)CO)C(=O)c2cccc(NC(=O)Nc3ccccc3)c2O[C@H]1CN(C)S(C)(=O)=O` the cytotoxicity call was “inactive”. `COc1ccc(CN(C)C[C@H]2OCCCC[C@H](C)Oc3ccc(NC(=O)Nc4ccc(C(F)(F)F)cc4)cc3C(=O)N([C@@H](C)CO)C[C@H]2C)cc1` was tested, and the cytotoxicity call was “active”. For `O=C(CN1CCOCC1)NCC[C@@H]1CC[C@@H](NC(=O)c2ccccc2F)[C@H](CO)O1`, the cytotoxicity call was “inactive”. `CCC(C)C1OC2(C=CC1C)CC1CC(CC=C(C)C(OC3CC(OC)C(OC4CC(OC)C(O)C(C)O4)C(C)O3)C(C)C=CC=C3COC4C(OC)C(C)=CC(C(=O)O1)C34O)O2` (centres undefined) was tested, and the cytotoxicity call was “active”. With `CN1CCN(c2nc3c(c(=O)[nH]c(=O)n3C)n2CC(=O)c2ccc(Cl)cc2)CC1` the cytotoxicity call was “inactive”. In the case of `CCC[C@@H](O)C#Cc1cnc2c(c1)C(=O)N([C@H](C)CO)C[C@H](C)[C@H](CN(C)S(C)(=O)=O)O2`, the cytotoxicity call is reported as “inactive”. `C[C@@H]1CCCCO[C@H](CN(C)C(=O)Nc2cccc3ccccc23)[C@@H](C)CN([C@@H](C)CO)C(=O)c2cc(NS(=O)(=O)c3cn(C)cn3)ccc2O1` was tested, and the cytotoxicity call was “inactive”. In the case of `C[C@H]1CN([C@@H](C)CO)C(=O)Cc2cc(NC(=O)Cc3ccccc3)ccc2O[C@@H]1CN(C)S(=O)(=O)c1cn(C)cn1`, the cytotoxicity call is reported as “inactive”. In the case of `Cc1noc(C)c1NC(=O)N(C)C[C@@H]1OCCCC[C@H](C)Oc2ccc(NS(=O)(=O)c3ccc(Cl)cc3)cc2C(=O)N([C@H](C)CO)C[C@@H]1C`, the cytotoxicity call is reported as “inactive”.
